# Compound activity (PubChem)
# IP6K1 inh: blocks human inositol hexakisphosphate kinase 1; Q92551; IP6K1 kinase, ADP-Glo luminescence, 2 h; hits give low values; activity change, % (series mostly up to about 58 µM); 140,000 tested, 0.81% active; AID 1645851; in the data active = activity change below about -25%; also: % is scaled to controls: 0 for no effect and ±100 for the full control effect
#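 ADP-Glo luminescence measures ADP made by human IP6K1 during a 2 h RT reaction with ATP/IP6 (mix at 1.3 mM/130 uM); top library doses 57.5 and 19.1 uM final.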
# KDM5B inhibitor: blocks human KDM5B histone demethylase activity; 220,000 tested, 2.6% active; Q9UGL1; KDM5B demethylase, FDH-coupled NADH fluorescence (FDH is formaldehyde dehydrogenase); Potency, µM (titrated, usually from 57.7 µM), actives largely listed as inhibitors; also: potency is read from the fitted curve at half-maximal effect; 0% is about no effect; nearly all actives have a fitted effect of over 70% in size
# Target sequence (Q9UGL1 whole entry, looked up): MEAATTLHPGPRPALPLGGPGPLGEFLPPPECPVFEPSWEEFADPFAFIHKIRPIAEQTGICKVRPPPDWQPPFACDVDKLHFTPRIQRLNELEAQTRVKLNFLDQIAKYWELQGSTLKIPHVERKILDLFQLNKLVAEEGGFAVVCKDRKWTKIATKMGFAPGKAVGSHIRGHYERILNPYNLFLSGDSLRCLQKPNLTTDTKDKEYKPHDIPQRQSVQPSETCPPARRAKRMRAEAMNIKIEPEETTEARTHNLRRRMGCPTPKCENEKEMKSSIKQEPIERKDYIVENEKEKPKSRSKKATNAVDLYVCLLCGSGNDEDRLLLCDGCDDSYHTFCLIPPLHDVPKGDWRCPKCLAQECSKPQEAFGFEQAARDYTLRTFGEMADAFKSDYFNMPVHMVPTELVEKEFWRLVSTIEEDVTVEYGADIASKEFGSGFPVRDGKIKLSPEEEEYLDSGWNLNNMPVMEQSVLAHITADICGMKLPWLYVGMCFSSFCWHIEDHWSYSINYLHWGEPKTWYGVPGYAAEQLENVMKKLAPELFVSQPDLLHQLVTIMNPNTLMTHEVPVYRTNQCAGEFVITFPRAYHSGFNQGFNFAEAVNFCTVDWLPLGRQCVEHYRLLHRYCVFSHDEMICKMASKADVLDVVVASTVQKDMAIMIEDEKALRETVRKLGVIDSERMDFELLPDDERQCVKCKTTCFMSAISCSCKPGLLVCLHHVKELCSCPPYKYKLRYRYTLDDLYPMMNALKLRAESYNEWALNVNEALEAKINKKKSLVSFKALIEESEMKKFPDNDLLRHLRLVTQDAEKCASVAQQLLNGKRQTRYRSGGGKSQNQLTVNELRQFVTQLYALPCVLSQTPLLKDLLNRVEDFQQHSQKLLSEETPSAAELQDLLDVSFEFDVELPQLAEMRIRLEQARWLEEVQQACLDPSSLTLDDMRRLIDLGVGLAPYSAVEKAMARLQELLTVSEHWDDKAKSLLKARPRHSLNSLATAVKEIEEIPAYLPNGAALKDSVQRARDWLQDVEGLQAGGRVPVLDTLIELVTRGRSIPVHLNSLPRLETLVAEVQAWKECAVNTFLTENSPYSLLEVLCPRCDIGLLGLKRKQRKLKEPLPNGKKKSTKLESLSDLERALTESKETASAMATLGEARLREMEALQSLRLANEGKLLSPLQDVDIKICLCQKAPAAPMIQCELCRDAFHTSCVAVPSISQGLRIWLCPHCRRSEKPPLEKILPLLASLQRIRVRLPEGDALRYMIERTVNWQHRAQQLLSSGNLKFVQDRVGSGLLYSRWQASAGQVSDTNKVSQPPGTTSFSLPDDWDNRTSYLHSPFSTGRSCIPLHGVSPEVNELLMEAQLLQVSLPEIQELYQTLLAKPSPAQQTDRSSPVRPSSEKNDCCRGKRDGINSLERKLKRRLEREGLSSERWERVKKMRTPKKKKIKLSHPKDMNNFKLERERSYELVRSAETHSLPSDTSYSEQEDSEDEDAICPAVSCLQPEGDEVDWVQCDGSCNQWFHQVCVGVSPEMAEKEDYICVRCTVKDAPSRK
#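 KDM5BΔAP (200 nM final) in 50 mM HEPES pH 7.5, 0.01% Tween-20 was preincubated 10 min at RT with compound over a concentration range. Substrate mix (H3K4me3 12.5 µM, α-KG 25 µM, Fe²⁺, ascorbate, NAD⁺, FDH) was added, and NADH fluorescence change over 30 min gave dose-response curves.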
# SNCA expr inhib: inhibitors of alpha-synuclein (SNCA) gene expression; HEK-293 SNCA-luciferase knock-in, luminescence, 24 h; Potency, µM (top dose mostly 57.2 µM), without a hit: top-dose activity change, negative = inhibition, actives largely listed as inhibitors; 140,000 tested, 0.17% active;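 also: potency is read from the fitted curve at half-maximal effect; plate controls were DMSO cells for no effect and cell-free wells for full effect; nearly all actives have a fitted effect of over 45% in size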
# SNCA viab count: cell viability loss counter-screen | HEK-293-SNCA-luc viability, GF-AFC fluorescence, 24 h | Potency, µM (series often up to 57.1 µM), for inactives: at the top dose activity change, negative = cytotoxicity, hits mostly cytotoxic | 150,000 tested, 0.12% active | AID 1671193;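 also: potency is read from the fitted curve at half-maximal effect; 0% = DMSO-treated cells and -100% = medium-only wells without cells; nearly all actives have a fitted effect of over 30% in size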
#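 Cytotoxicity counterscreen: after 24 h compound treatment of genome-edited SNCA-luciferase HEK-293 cells, live-cell protease substrate GF-AFC read by fluorescence after 30 min; activity scaled between DMSO (0%) and medium-only (-100%), curves Hill-fitted.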
# An asterisk follows results filed as active; i = inactive; ? = inconclusive; nt = no result given; ! = not confirmed by another sample; [ ] = remark or other dose. An excerpt weighted towards active compounds, which were near 3% of everything screened. Unless noted, calls follow the shape of the dose curve; as a rule, active = well fitted curve in the direction sought with a large enough effect; inconclusive = small, poorly fitted or top-dose-only effect, or another doubt; inactive = no such curve, though single readings can be large; an effect the other way counts as inactive or inconclusive.
SMILES,IP6K1 inh,KDM5B inhibitor,SNCA expr inhib,SNCA viab count
O=C1/C(=C/c2ccc(C(F)(F)F)cc2)CCc2ccccc21,nt,i,nt,nt
CC(C)CCN1CCc2c(n(Cc3cccnc3)n(CCc3ccccc3)c2=O)C1,-14,32µM*,-6%[87.6 µM],-11%[87.6 µM]
O=S(=O)(c1ccc2oc3ccc(S(=O)(=O)N4CCCCCC4)cc3c2c1)N1CCCCCC1,nt,i,nt,nt
CCOc1ccc(NC(=O)C2CC(=O)N(c3n[nH]c4cccc(F)c34)C2)cc1 (stereo not given),-2,22µM*,10%,1%
O=C1[C@H]2CC[C@H](CN(Cc3cccc(N4CCOCC4)c3)C2)N1CC1CCC1,25,i,-21%,-19%
CCN(Cc1nccn1C)C(=O)c1ccc(N2CCSCC2)nc1,20,?,-12%,-10%
O=C(NCCN1CCCCC1)c1ccc(N2CC3CC(C2)[C@H]2CCCC(=O)N2C3)nc1 (stereo not given in full),16,i,1%,13%
COc1ccccc1-c1cnc(Nc2cccnc2OC)c2c1CCO2,26,35µM*,10%[87.6 µM],-14%[87.6 µM]
COCc1ccccc1-c1nccc2c(=O)cc(-c3cnn(C)c3)oc12,-22,35µM*,0%[87.6 µM],10%[87.6 µM]
COCCNc1nc2cc(-c3nc(-c4cccnn4)no3)ccc2n1C,14,i,?,4%
COc1ccccc1-c1nc(-c2c(C)noc2C)cc2[nH]c(C)cc12,-3,i,46%[87.6 µM],-3%[87.6 µM]
CN(C)C[C@@H]1CN(S(C)(=O)=O)C[C@H]1NC(=O)c1ccc(Cl)s1,7,i,5%,5%
COc1ccc(C(=O)NC2CCN(c3ccc4nnc(C)n4n3)CC2)cc1,-4,nt,nt,nt
CN(C)c1cc(=O)c2ccnc(-c3ccc(F)c(Cl)c3)c2o1,-17,35µM*,1%[87.6 µM],9%[87.6 µM]
COCCNC(=O)c1cnc2c(c1)N(Cc1ccccc1C(F)(F)F)CCC2,0,35µM*,-6%[87.6 µM],2%[87.6 µM]
O=[S+]1([O-])NCC2(CCCN(Cc3cccc(C(F)(F)F)c3)C2)Oc2ncccc21 (stereo not given),-2,i,-16%,-3%
CN1Cc2ccc(NCc3ccccc3)nc2C(C)(C(=O)NCc2cccs2)C1 (stereo not given),-6,?,-28%[87.6 µM],-17%[87.6 µM]
COc1ccc(-c2cnc3n[nH]c(-c4ccc(F)cc4C)c3n2)cc1OC,17,32µM*,-15%[87.6 µM],8%[87.6 µM]
O=C(NCC1CCCCCC1)[C@@H]1CCCN1c1nccc(Nc2ccccc2Cl)n1,-1,nt,?,5%[12.5 µM]
CC(Sc1nnc(-c2ccco2)n1C(C)C)C(=O)Nc1nccs1 (stereo not given),nt,i,nt,nt
CC(=O)OCC1=C(C(=O)O)N2C(=O)[C@@H](NC(=O)CSc3ccncc3)[C@H]2SC1,-42*,nt,-22%[25.6 µM],-21%[23.9 µM]
COC(=O)[C@@H](C)NC(=O)NCC(c1ccccc1)c1ccccc1,nt,i,nt,nt
O=C1CCN(C[C@@H](O)COCc2ccccc2)c2ccc(F)cc2CN1CC1CC1,7,nt,nt,nt
O=C1NCc2ccccc2CC12CCCN2Cc1ccnc2ccccc12 (stereo not given),-9,50µM*,?,8%
Cc1ccccc1C(=O)NC1CCN(Cc2cccc(-c3ccc(F)c(F)c3)c2)CC1,8,nt,3%,2%
SMILES,IP6K1 inh,KDM5B inhibitor,SNCA expr inhib,SNCA viab count
O=C1Nc2ccccc2CN(Cc2ccc(C(F)(F)F)cc2)C12CCNCC2,-13,50µM*,1%,-30%
COc1ncccc1-c1cnc2[nH]cc(CC(=O)Nc3cccc(Cl)c3)c2c1,28,32µM*,13%[87.6 µM],?
O=c1cc(N2CCOCC2)oc2c(N3CCN(c4ccccn4)CC3)nccc12,-21,i,6%[87.6 µM],-1%[87.6 µM]
COc1ccccc1-c1nc2nccc(-c3ccccc3)n2n1,-5,i,33%,-10%
COc1ccc(OCC2(C)COc3ccc(C(=O)Nc4ccccc4)cc3N2)cc1 (stereo not given),1,28µM*,-13%[87.6 µM],-23%[87.6 µM]
Cc1cn2nc(C(=O)NC3CCCCC3)cc2c(N2CCCC2)n1,-3,28µM*,-24%,-5%
CNc1ncc(C(=O)N2CCCC3(CCC(=O)N(CCOC)C3)C2)cn1 (stereo not given),-8,28µM*,-13%,8%
Cn1ncc2c(C(=O)N3CCCC3)cc(-c3ccc(C(F)(F)F)cc3)nc21,-9,nt,nt,nt
CN1C(=O)CC[C@H]1c1cccnc1,-14,nt,-3%,-4%
Cc1noc(C)c1-c1cc2c(cc(C)n2CCN(C)C)c(-c2ccnn2C)n1,-16,35µM*,?,-17%[87.6 µM]
O=C(CCNc1c(-c2cccc(F)c2)nc2cnccn12)NCc1ccc(Cl)cc1,5,28µM*,5%,?
Cc1ccc(-c2ccc3nnc(CNC(=O)c4cccc(C#N)c4)n3n2)cc1,10,11µM*,2%,-10%
O=C(NCc1ccc(F)cc1)C1CC(=O)N(c2n[nH]c3ccccc23)C1 (stereo not given),3,?,-10%,14%
Cc1ccc(CNC(=O)c2ccc(NC(=O)c3cc4c(=O)[nH]c(C)cn4n3)cc2)cc1,-9,3.2µM*,15%,7%
COc1ccc(CNC(=O)N2CCC(Cc3nc(-c4ccncc4)n[nH]3)C2)cc1 (stereo not given),3,i,-17%,5%
CN(C)C[C@@H]1CN(c2ncccn2)C[C@H]1NC(=O)c1ccc2[nH]ccc2c1,-1,32µM*,7%,3%
Cc1noc(C)c1-c1cc2c(cc(C)n2CCN(C)C)c(Nc2ccncn2)n1,-14,32µM*,-5%[87.6 µM],4%[87.6 µM]
CC(C)N1CCN(C(=O)c2cc3c(=O)[nH]c(-c4ccccc4)cn3n2)CC1,-14,25µM*,16%,-14%
COc1ccccc1-c1ccc(CN2CCCCC2C(=O)Nc2ccccc2F)cc1 (stereo not given),21,nt,nt,nt
CC(C)c1noc(-c2cccn3c(CNC(=O)c4c(F)cccc4Cl)nnc23)n1,3,16µM*,8%,5%
Cn1cnc2cc(Nc3ccc(Cl)cc3F)cc(C(=O)NCc3cccnc3)c21,16,35µM*,?,-14%[87.6 µM]
Cc1ccccc1-c1cn[nH]c1C1CCN(C(=O)c2cnn3ccccc23)CC1,5,22µM*,-19%,-22%
Cc1cc2c3c(c1)c(-c1ccc([N+](=O)[O-])cc1)cn3C(C)(C)CC2C (stereo not given),nt,i,nt,nt
CCCCCNC(=O)c1cc(-c2cccc(OC)c2)nc2c1cnn2C,14,nt,nt,nt
COc1ccccc1C(=O)Nc1cc(C2CC2)nn1-c1ccccc1,-6,nt,3%[87.6 µM],-2%[87.6 µM]
SMILES,IP6K1 inh,KDM5B inhibitor,SNCA expr inhib,SNCA viab count
CC1(c2noc(-c3ccccc3)n2)CCN(C(=O)CCc2cc(Cl)no2)CC1,10,nt,6%,2%
CC(C)C[C@H](NC(=O)[C@@H](NC(=O)c1cccc(-c2ccccc2)n1)[C@@H](C)O)B(O)O,15,nt,0.061µM*,0.047µM*!
O=C(NCc1ccc(Cl)cc1)c1cnn2ncccc12,-2,35µM*,145%[87.6 µM],0%[87.6 µM]
Cc1nnc(-c2cc(Nc3cccc(N(C)C)c3)ccn2)n1Cc1ccccc1,0,32µM*,52%[87.6 µM],12%[87.6 µM]
CN1CCOc2c(C(=O)NCc3cnn(C)c3)cc(-c3cccnc3)cc21,-7,i,-15%[87.6 µM],-12%[87.6 µM]
Cc1ccc(NC(=O)Nc2cccn3nc(C)nc23)cc1,13,i,171%,3%
COc1nc2nc(CCc3ccccc3)n(C)c2cc1Nc1ccncn1,13,i,112%[87.6 µM],-4%[87.6 µM]
